Counter-ions that a name gives are not always drawn. ± gives the standard deviation of the averaged measurements.
Experiments:
Experiment in all cases: growth (OD600 after 10 h); higher = more growth (less inhibition)
[1] = test system: E. coli TESEC Alr+ wild-type control; details: compound 0.1 mM; raw OD600 reference: median of DMSO wells 0.241, cell-free background 0.041
Description: (§1)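 TESEC Mtb Alr E. coli, or the Alr+ wild-type control, in 384-well plates with Prestwick library compounds at 0.1 mM and 1% DMSO, across arabinose induction levels of 1E3 to 1E7 nM. Growth is read as OD600 after 10 h at 37 °C in triplicate biological replicates.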

[2] = test system: E. coli TESEC Mtb Alr; details: compound 0.1 mM
Description: as §1

[3] = test system: E. coli TESEC Mtb Asd; details: compound 0.1 mM
Description: (§2)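 TESEC E. coli strains in which the native enzyme is deleted and replaced by arabinose-inducible Mtb Asd, DapB, CysH or TrpD, each grown in its selective medium. Strains were screened against the Prestwick library at 0.1 mM and 1% DMSO in 384-well format at low and high arabinose induction. Growth is read as OD600 after 10 h in triplicate.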

[4] = test system: E. coli TESEC Mtb DapB; details: compound 0.1 mM
Description: as §2

[5] = test system: E. coli TESEC Alr+ wild-type control; details: compound 0.1 mM; raw OD600 reference: median of DMSO wells 0.49, cell-free background 0.052
Description: (§3)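 TESEC Mtb Alr E. coli (ΔaraC ΔtolC ΔentC Δalr ΔdadX, arabinose-inducible Mtb Alr) or the Alr+ wild-type control strain, grown in defined M9-fructose medium without D-alanine in 96-well plates with Prestwick library compounds at 0.1 mM and 1% DMSO. Low Alr induction is 0.1 µM arabinose and high induction is 10 mM arabinose.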

[6] = test system: E. coli TESEC Mtb Alr; details: compound 0.1 mM; remark: listed apart in the source
Description: as §3

[7] = arabinose 1000 nM, raw OD600 reference: median of DMSO wells 0.294, cell-free background 0.041
[8] = arabinose 10000 nM, raw OD600 reference: median of DMSO wells 0.264, cell-free background 0.041
[9] = arabinose 100000 nM, raw OD600 reference: median of DMSO wells 0.201, cell-free background 0.041
[10] = arabinose 1000000 nM, raw OD600 reference: median of DMSO wells 0.193, cell-free background 0.041
[11] = arabinose 10000000 nM, raw OD600 reference: median of DMSO wells 0.146, cell-free background 0.041
[12] = arabinose induction (level): High, raw OD600 reference: median of DMSO wells 0.331, cell-free background 0.041
[13] = arabinose induction (level): Low, raw OD600 reference: median of DMSO wells 0.417, cell-free background 0.041
[14] = arabinose induction (level): High, raw OD600 reference: median of DMSO wells […], cell-free background 0.041
[15] = arabinose induction (level): Low, raw OD600 reference: median of DMSO wells 0.227, cell-free background 0.041
[16] = arabinose 100 nM, raw OD600 reference: median of DMSO wells 0.413, cell-free background 0.052
[17] = arabinose 10000000 nM, raw OD600 reference: median of DMSO wells […], cell-free background 0.052

Row | Compound | growth [1] | growth [2, 7] | growth [2, 8] | growth [2, 9] | growth [2, 10] | growth [2, 11] | growth [3, 12] | growth [3, 13] | growth [4, 14] | growth [4, 15] | growth [5] | growth [6, 16] | growth [6, 17]
1 | CC(C)[N+](C)(CCC(C(N)=O)(c1ccccc1)c1ccccc1)C(C)C [Isopropamide iodide] | 0.211 ± 0.003 | 0.285 ± 0.0086 | 0.248 ± 0.0032 | 0.199 ± 0.015 | 0.147 ± 0.0039 | 0.142 ± 0.0052 | 0.268 ± 0.036 | 0.41 ± 0.036 | 0.211 ± 0.025 | 0.201 ± 0.0096 | 0.516 ± 0.045 | 0.399 ± 0.025 | 0.331 ± 0.013
2 | CCC1(c2ccc(N)cc2)CCC(=O)NC1=O (stereo not given) [Glutethimide, para-amino] | 0.24 ± 0.0099 | 0.279 ± 0.016 | 0.251 ± 0.01 | 0.222 ± 0.029 | 0.178 ± 0.0065 | 0.146 ± 0.0091 | 0.393 ± 0.032 | 0.43 ± 0.03 | 0.189 ± 0.0071 | 0.226 ± 0.041 | – | 0.402 ± 0.014 | 0.383 ± 0.033
3 | C[C@]12C/C(=C/O)C(=O)C[C@@H]1CC[C@@H]1[C@@H]2CC[C@@]2(C)[C@H]1CC[C@]2(C)O [Oxymetholone] | 0.162 ± 0.002 | 0.293 ± 0.0078 | 0.241 ± 0.025 | 0.244 ± 0.014 | 0.101 ± 0.0039 | 0.177 ± 0.0058 | 0.124 ± 0.0085 | 0.226 ± 0.043 | 0.158 ± 0.013 | 0.194 ± 0.019 | – | 0.379 ± 0.019 | 0.252 ± 0.004
4 | CC1C=CC=CCCC=CC=CC=CC=CC(OC2OC(C)C(O)C(N)C2O)CC2OC(O)(CC(O)C(O)CCC(O)CC(O)CC(O)CC(=O)OC(C)C(C)C1O)CC(O)C2C(=O)O (stereo not given) [Nystatine] | 0.297 ± 0.0097 | 0.307 ± 0.025 | 0.2338 ± 0.0013 | 0.345 ± 0.014 | 0.1538 ± 0.0011 | 0.188 ± 0.0066 | 0.23 ± 0.021 | 0.256 ± 0.023 | 0.295 ± 0.013 | 0.269 ± 0.051 | – | 0.431 ± 0.0073 | 0.345 ± 0.016
5 | C[C@@H]1C[C@@H]([C@H](O)CC2CC(=O)NC(=O)C2)C(=O)[C@@H](C)C1 [Cycloheximide] | 0.25 ± 0.014 | 0.314 ± 0.018 | 0.268 ± 0.006 | 0.195 ± 0.009 | 0.186 ± 0.011 | 0.157 ± 0.0081 | 0.469 ± 0.0092 | 0.443 ± 0.042 | 0.231 ± 0.031 | 0.258 ± 0.027 | 0.529 ± 0.06 | 0.394 ± 0.033 | 0.33 ± 0.013
6 | CC(C)(C)NCC(O)c1cc(Cl)c(N)c(Cl)c1 (stereo not given) [Clenbuterol hydrochloride] | 0.226 ± 0.0046 | 0.292 ± 0.0084 | 0.246 ± 0.005 | 0.252 ± 0.011 | 0.215 ± 0.005 | 0.157 ± 0.0026 | 0.35 ± 0.0059 | 0.231 ± 0.031 | 0.185 ± 0.011 | 0.191 ± 0.0053 | – | 0.398 ± 0.011 | 0.355 ± 0.024
7 | CC(Cc1ccccc1)NCCC(c1ccccc1)c1ccccc1 (stereo not given) [Prenylamine lactate] | 0.04013 ± 0.00032 | 0.03927 ± 0.00035 | 0.0394 ± 0.0001 | 0.0405 ± 0.001 | 0.0393 | 0.0397 ± 0.00052 | 0.0468 ± 0.00058 | 0.0471 ± 0.00089 | 0.0466 ± 0.00036 | 0.04663 ± 0.00038 | – | 0.276 ± 0.19 | 0.0499 ± 0.00064
8 | CCC1(CC)C(=O)C=CNC1=O [Pyrithyldione] | 0.223 ± 0.0058 | 0.295 ± 0.026 | 0.289 ± 0.0059 | 0.207 ± 0.017 | 0.2322 ± 0.0018 | 0.152 ± 0.0058 | 0.398 ± 0.047 | 0.438 ± 0.018 | 0.205 ± 0.014 | 0.23 ± 0.01 | – | 0.389 ± 0.009 | 0.398 ± 0.025
9 | C[C@]12CC[C@@H](O)C[C@@H]1CC[C@@H]1[C@@H]2CC[C@]2(C)C(=O)CC[C@@H]12 [Androsterone] | 0.117 ± 0.0044 | 0.123 ± 0.002 | 0.212 ± 0.012 | 0.118 ± 0.0038 | 0.0932 ± 0.0027 | 0.0878 ± 0.0015 | 0.148 ± 0.026 | 0.324 ± 0.044 | 0.141 ± 0.013 | 0.138 ± 0.011 | 0.291 ± 0.016 | 0.3429 ± 0.0014 | 0.0883 ± 0.011
10 | CN1CCC2(C)c3cc(O)ccc3N(C)C12 (single isomer, unassigned; (-)) [(-)-Eseroline fumarate salt] | 0.225 ± 0.0084 | 0.287 ± 0.014 | 0.306 ± 0.0086 | 0.312 ± 0.015 | 0.168 ± 0.0079 | 0.19 ± 0.0049 | 0.194 ± 0.027 | 0.402 ± 0.064 | 0.197 ± 0.0051 | 0.209 ± 0.034 | 0.577 ± 0.095 | 0.42 ± 0.0066 | 0.317 ± 0.021
11 | C=CC[C@]1(O)CC[C@H]2[C@@H]3CCC4=CC(=O)CCC4=C3C=C[C@@]21C [Altrenogest] | 0.132 ± 0.0045 | 0.16 ± 0.0073 | 0.167 ± 0.0079 | 0.144 ± 0.0049 | 0.0767 ± 0.0035 | 0.118 ± 0.005 | 0.148 ± 0.027 | 0.126 ± 0.021 | 0.148 ± 0.002 | 0.162 ± 0.006 | 0.293 ± 0.0069 | 0.376 ± 0.0056 | 0.134 ± 0.011
12 | CC(=O)OCC(=O)[C@H]1CC[C@H]2[C@@H]3CC[C@H]4C[C@H](O)CC[C@]4(C)[C@H]3C(=O)C[C@]12C [Alfadolone acetate] | 0.15 ± 0.0034 | 0.196 ± 0.003 | 0.222 ± 0.0029 | 0.194 ± 0.0054 | 0.153 ± 0.0021 | 0.109 ± 0.0024 | 0.289 ± 0.075 | 0.19 ± 0.0093 | 0.137 ± 0.0076 | 0.157 ± 0.03 | – | 0.395 ± 0.007 | 0.257 ± 0.0074
13 | CCC(COC(=O)c1cc(OC)c(OC)c(OC)c1)(c1ccccc1)N(C)C (stereo not given) [Trimebutine] | 0.13 ± 0.0031 | 0.142 ± 0.012 | 0.151 ± 0.011 | 0.116 ± 0.0031 | 0.0716 ± 0.0024 | 0.101 ± 0.015 | 0.205 ± 0.033 | 0.245 ± 0.085 | 0.1665 ± 0.0014 | 0.191 ± 0.028 | 0.255 ± 0.018 | 0.403 ± 0.0063 | 0.119 ± 0.0083
14 | CCn1cc(C(=O)O)c(=O)c2cc3c(cc21)OCO3 [Oxolinic acid] | 0.0726 ± 0.0019 | 0.05577 ± 0.00049 | 0.0509 ± 0.00026 | 0.0646 ± 0.0014 | 0.0934 ± 0.0036 | 0.123 ± 0.0027 | 0.156 ± 0.011 | 0.149 ± 0.011 | 0.194 ± 0.0098 | 0.208 ± 0.054 | – | 0.0698 ± 0.0013 | 0.0582 ± 0.0011
15 | C[N+](C)(C)CCCCCCCCCC[N+](C)(C)C [Decamethonium bromide] | 0.246 ± 0.0085 | 0.286 ± 0.015 | 0.2525 ± 0.0016 | 0.214 ± 0.022 | 0.208 ± 0.003 | 0.13 ± 0.0017 | 0.369 ± 0.032 | 0.444 ± 0.043 | 0.234 ± 0.021 | 0.242 ± 0.0099 | – | 0.39 ± 0.017 | 0.376 ± 0.022
16 | C(#CCN1CCCC1)CN1CCCC1 [Tremorine dihydrochloride] | 0.275 ± 0.0094 | 0.317 ± 0.011 | 0.27 ± 0.005 | 0.239 ± 0.013 | 0.194 ± 0.0086 | 0.162 ± 0.008 | 0.425 ± 0.059 | 0.464 ± 0.029 | 0.2 ± 0.015 | 0.234 ± 0.059 | – | 0.415 ± 0.018 | 0.375 ± 0.023
17 | C=CCC1(CC(C)C)C(=O)NC(=O)NC1=O [Butalbital] | 0.2428 ± 0.002 | 0.282 ± 0.011 | 0.276 ± 0.0052 | 0.198 ± 0.012 | 0.211 ± 0.0091 | 0.149 ± 0.0019 | 0.407 ± 0.1 | 0.3 ± 0.074 | 0.218 ± 0.021 | 0.24 ± 0.015 | – | 0.395 ± 0.0067 | 0.37 ± 0.0073

— the supplement of paper PMC9262897, “Low-cost anti-mycobacterial drug discovery using engineered E. coli” (Nature Communications, 2022)
